# Data from PubChem BioAssay AID1159580 (chemical genetic matrix, 2015).
# Hit rate of the full screen: of about 5,500 compounds, about 2,000 (36%) were called active. Another 18% or so got no clear call; they are omitted. The list shows a part of the results. Unmarked numbers belong to inactive results. Rule as the data show it: active = normalized growth mostly below about 0.91 (no sharp cut-off); inconclusive = no clear call, values can overlap the other calls; inactive = mostly above about 0.92.
# Assay: chemical genetic growth profiling, strain panel (AID 1159580);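 also: tested at 20 µM; growth read once vehicle control cultures reached saturation at 30 °C; 1 = growth at the plate median or of vehicle wells; lower values mean less growth of the strain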
# Conditions: S. cerevisiae deletion strains, growth OD
compound,measurement,setting,value
O=c1[nH]c(=O)c2nc3ccccc3nc2[nH]1,normalized growth,"locus YAL040C, strain CLN3, stronger effect = lower value",0.979
same,normalized growth,"locus YER002W, strain NOP16, stronger effect = lower value",1
same,normalized growth,"locus YGR078C, strain PAC10, stronger effect = lower value",1.01
same,normalized growth,"locus YMR307W, strain GAS1, stronger effect = lower value",0.994
same,normalized growth,"locus YNL153C, strain GIM3, stronger effect = lower value",1.01
same,normalized growth,"locus YNL175C, strain NOP13, stronger effect = lower value",0.98
same,normalized growth,"locus YNL197C, strain WHI3, stronger effect = lower value",0.971
same,normalized growth,"locus YNL224C, strain SQS1, stronger effect = lower value",0.999
same,normalized growth,"locus YOR083W, strain WHI5 (second series), stronger effect = lower value",0.997
same,normalized growth,"locus YPL241C, strain CIN2, stronger effect = lower value",1
O=[N+]([O-])c1ccc(-c2noc(-c3ccno3)n2)o1,normalized growth,"locus YAR019C, strain CDC15, stronger effect = lower value",0.0919 (active)
same,normalized growth,"locus YBL105C, strain PKC1, stronger effect = lower value",0.118 (active)
same,normalized growth,"locus YBR135W, strain CKS1, stronger effect = lower value",0.133 (active)
same,normalized growth,"locus YBR136W, strain MEC1, stronger effect = lower value",0.119 (active)
same,normalized growth,"locus YBR160W, strain CDC28, stronger effect = lower value",0.121 (active)
same,normalized growth,"locus YDL017W, strain CDC7, stronger effect = lower value",0.122 (active)
same,normalized growth,"locus YDL028C, strain MPS1, stronger effect = lower value",0.128 (active)
same,normalized growth,"locus YDL101C, strain DUN1, stronger effect = lower value",0.143 (active)
same,normalized growth,"locus YDL108W, strain KIN28, stronger effect = lower value",0.123 (active)
same,normalized growth,"locus YDL132W, strain cdc53, stronger effect = lower value",0.106 (active)
same,normalized growth,"locus YDL214C, strain PRR2, stronger effect = lower value",0.103 (active)
same,normalized growth,"locus YDR052C, strain DBF4, stronger effect = lower value",0.129 (active)
same,normalized growth,"locus YDR054C, strain cdc34, stronger effect = lower value",0.108 (active)
same,normalized growth,"locus YDR226W, strain ADK1, stronger effect = lower value",0.113 (active)
same,normalized growth,"locus YDR477W, strain SNF1, stronger effect = lower value",0.102 (active)
same,normalized growth,"locus YER123W, strain YCK3, stronger effect = lower value",0.113 (active)
same,normalized growth,"locus YER133W, strain GLC7, stronger effect = lower value",0.102 (active)
same,normalized growth,"locus YFL009W, strain cdc4, stronger effect = lower value",0.109 (active)
same,normalized growth,"locus YFL029C, strain CAK1, stronger effect = lower value",0.0982 (active)
same,normalized growth,"locus YFR003C, strain YPI1, stronger effect = lower value",0.126 (active)
same,normalized growth,"locus YFR019W, strain FAB1, stronger effect = lower value",0.104 (active)
same,normalized growth,"locus YFR028C, strain CDC14, stronger effect = lower value",0.0999 (active)
same,normalized growth,"locus YGR040W, strain KSS1, stronger effect = lower value",0.107 (active)
same,normalized growth,"locus YGR052W, strain FMP48, stronger effect = lower value",0.123 (active)
same,normalized growth,"locus YGR092W, strain DBF2, stronger effect = lower value",0.106 (active)
same,normalized growth,"locus YHR030C, strain SLT2, stronger effect = lower value",0.135 (active)
same,normalized growth,"locus YHR079C, strain IRE1, stronger effect = lower value",0.171 (active)
same,normalized growth,"locus YHR082C, strain KSP1, stronger effect = lower value",0.143 (active)
same,normalized growth,"locus YHR205W, strain SCH9, stronger effect = lower value",-0.000394 (active)
same,normalized growth,"locus YIL147C, strain SLN1, stronger effect = lower value",0.129 (active)
same,normalized growth,"locus YJL095W, strain BCK1, stronger effect = lower value",0.141 (active)
same,normalized growth,"locus YJL128C, strain PBS2, stronger effect = lower value",0.117 (active)
same,normalized growth,"locus YJL157C, strain FAR1, stronger effect = lower value",0.107 (active)
same,normalized growth,"locus YJR016C, strain ILV3, stronger effect = lower value",0.0915 (active)
same,normalized growth,"locus YJR066W, strain TOR1 (second series), stronger effect = lower value",0.0932 (active)
same,normalized growth,"locus YJR066W, strain TOR1, stronger effect = lower value",0.125 (active)
same,normalized growth,"locus YKL048C, strain ELM1, stronger effect = lower value",0.115 (active)
same,normalized growth,"locus YKL067W, strain YNK1, stronger effect = lower value",0.0963 (active)
same,normalized growth,"locus YKL101W, strain HSL1, stronger effect = lower value",0.106 (active)
same,normalized growth,"locus YKL193C, strain SDS22, stronger effect = lower value",0.0909 (active)
same,normalized growth,"locus YKL203C, strain TOR2, stronger effect = lower value",0.104 (active)
same,normalized growth,"locus YLR113W, strain HOG1, stronger effect = lower value",0.2 (active)
same,normalized growth,"locus YLR133W, strain CKI1, stronger effect = lower value",0.0997 (active)
same,normalized growth,"locus YLR403W, strain SFP1, stronger effect = lower value",0.00715 (active)
same,normalized growth,"locus YML070W, strain DAK1, stronger effect = lower value",0.1 (active)
same,normalized growth,"locus YMR001C, strain CDC5, stronger effect = lower value",0.093 (active)
same,normalized growth,"locus YMR205C, strain PFK2 (second series), stronger effect = lower value",0.0958 (active)
same,normalized growth,"locus YMR277W, strain FCP1, stronger effect = lower value",0.0929 (active)
same,normalized growth,"locus YNL006W, strain LST8, stronger effect = lower value",0.104 (active)
same,normalized growth,"locus YNL020C, strain ARK1, stronger effect = lower value",0.101 (active)
same,normalized growth,"locus YNL161W, strain CBK1, stronger effect = lower value",0.103 (active)
same,normalized growth,"locus YNL183C, strain NPR1, stronger effect = lower value",0.138 (active)
same,normalized growth,"locus YNL207W, strain RIO2, stronger effect = lower value",0.0962 (active)
same,normalized growth,"locus YNL222W, strain SSU72, stronger effect = lower value",0.1 (active)
same,normalized growth,"locus YNL307C, strain MCK1 (second series), stronger effect = lower value",0.11 (active)
same,normalized growth,"locus YOL078W, strain AVO1, stronger effect = lower value",0.0939 (active)
same,normalized growth,"locus YOL136C, strain PFK27, stronger effect = lower value",0.124 (active)
same,normalized growth,"locus YOR061W, strain CKA2, stronger effect = lower value",0.0948 (active)
same,normalized growth,"locus YOR119C, strain RIO1, stronger effect = lower value",0.112 (active)
same,normalized growth,"locus YOR231W, strain MKK1, stronger effect = lower value",0.14 (active)
same,normalized growth,"locus YOR329C, strain SCD5, stronger effect = lower value",0.104 (active)
same,normalized growth,"locus YPL031C, strain PHO85, stronger effect = lower value",0.112 (active)
same,normalized growth,"locus YPL153C, strain RAD53, stronger effect = lower value",0.0949 (active)
same,normalized growth,"locus YPL204W, strain HRR25, stronger effect = lower value",0.106 (active)
same,normalized growth,"locus YPL209C, strain IPL1, stronger effect = lower value",0.105 (active)
same,normalized growth,"locus YPL256C, strain CLN2, stronger effect = lower value",0.178 (active)
same,normalized growth,"locus YPR025C, strain CCL1, stronger effect = lower value",0.111 (active)
same,normalized growth,"locus YPR106W, strain ISR1, stronger effect = lower value",0.132 (active)
same,normalized growth,"locus YPR111W, strain DBF20, stronger effect = lower value",0.149 (active)
same,normalized growth,"strain NNK1, stronger effect = lower value",0.104 (active)
same,normalized growth,"strain TSCII, stronger effect = lower value",0.0899 (active)
